Compound activity from PubChem BioAssay.
12-LOX inh: ALOX12 (human) lipoxygenase inhibition. P18054. purified 12hLO, xylenol orange hydroperoxide absorbance. Potency, µM (highest dose often 108 µM), inactives show at the highest dose activity change, negative = inhibition, usual class: inhibitors. 580,000 tested, 1.1% active. AID 1671190
Target sequence (P18054 whole entry, looked up): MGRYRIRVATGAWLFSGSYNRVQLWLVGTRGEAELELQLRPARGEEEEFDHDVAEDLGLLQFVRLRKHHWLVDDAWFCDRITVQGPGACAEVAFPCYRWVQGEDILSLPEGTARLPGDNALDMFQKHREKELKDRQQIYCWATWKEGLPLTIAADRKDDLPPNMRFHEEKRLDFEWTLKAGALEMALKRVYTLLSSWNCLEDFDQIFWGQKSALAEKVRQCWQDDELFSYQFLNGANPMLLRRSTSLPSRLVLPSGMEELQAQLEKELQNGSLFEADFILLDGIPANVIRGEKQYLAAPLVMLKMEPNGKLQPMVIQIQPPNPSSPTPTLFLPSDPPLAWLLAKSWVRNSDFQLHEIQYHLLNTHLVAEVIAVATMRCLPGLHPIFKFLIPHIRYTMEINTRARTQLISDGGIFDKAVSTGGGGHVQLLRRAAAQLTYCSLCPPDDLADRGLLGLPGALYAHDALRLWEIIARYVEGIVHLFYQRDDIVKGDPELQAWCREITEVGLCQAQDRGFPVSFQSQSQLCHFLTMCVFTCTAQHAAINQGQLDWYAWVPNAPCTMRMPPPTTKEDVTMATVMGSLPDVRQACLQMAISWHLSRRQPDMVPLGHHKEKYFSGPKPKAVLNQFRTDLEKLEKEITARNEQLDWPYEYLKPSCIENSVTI
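Purified human 12hLO at 150 nM in 25 mM Hepes, 0.01% Triton X-100, pH 7.0, preincubated 15 min at room temperature with compound. Reaction started with 40 uM arachidonic acid, 30 min at room temperature. Hydroperoxide measured by Fe-xylenol orange, 573/405 nm absorbance ratio.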
PLK1 PBD block: blocks phosphopeptide binding to human PLK1 polo-box domain; Potency, µM, for the others: max response, negative = inhibition, actives largely listed as inhibitors; 360,000 tested, 2.8% active; Plk1 PBD binding of FITC phosphopeptide, fluorescence polarization; note: series mostly up to about 57 µM; nearly all actives have a fitted effect of over 65% in size
KAT2A inh: GCN5L2 (KAT2A) acetyltransferase inhibition; Q92830; GCN5L2 HAT assay, ThioGlo1 CoA-SH fluorescence; Potency, µM (highest dose often 58.9 µM), without a hit: top-dose activity change, negative = inhibition, most hits filed as inhibitors; 390,000 tested, 0.21% active; AID 504327
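Fluorescence readout, Ex340nm/Em540nm: ThioGlo1 (50uM final) reacts with free CoA thiol released as 20nM GCN5L2 acetylates H3(1-25) peptide (75uM) using acetyl-CoA (70uM). Compound and enzyme sat 15 min beforehand; 20 min room-temperature reaction.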
VDR inhibitor: inhibitors of human vitamin D receptor; P11473; VDR-SRC2-3 peptide fluorescence polarization, 2 h; Potency, µM, for the others: max response, negative = inhibition, actives largely listed as inhibitors; 400,000 tested, 0.93% active
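Inhibition of the VDR/SRC2-3 peptide interaction is quantified by fluorescence polarization. Compounds (23 nl, pintool) incubate with the reagents for 2 hours at ambient room temperature.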
Numbers without * were called inactive; i = inactive; u = inconclusive; x = no result given; ! = not active in a repeat; [ ] = another dose, or the depositor's remark. Only some compounds are listed: those with a hit (about 3% of all), similar ones and a draw of the others. Calls come from the whole dose curve; as a rule, active = well fitted curve in the direction sought with a large enough effect; inconclusive = small, poorly fitted or top-dose-only effect, or another doubt; inactive = no such curve, though single readings can be large; an effect the other way counts as inactive or inconclusive. % is set by controls: 0 for no effect and ±100 for the full control effect; potency is the fitted concentration of half-maximal effect.

SMILES	12-LOX inh	PLK1 PBD block	KAT2A inh	VDR inhibitor
Cc1ccc(C)c(S(=O)(=O)N2CCN(CC(=O)NC(=O)NC(C)(C)C)CC2)c1	-14%	x	x	x
Cc1cc2nc(C(=O)Nc3ccc(C(C)C)cc3)c(=O)n(C)c2cc1C	-29%	x	x	x
COc1cc2nc(C)sc2cc1SC	0%	24µM*	-6%	u
O=C(NCC12CC3CC(CC(C3)C1)C2)C1CCCCC1	16%	x	x	x
CCc1noc(-c2cn(C3CCN(C(=O)c4sccc4C)C3)nn2)n1 (stereo not drawn)	45µM*	x	x	x
COc1ccccc1N1CCN(CC(=O)c2ccc(F)cc2)CC1	1.1µM*	-8%	-1%	-22%
S=C(NCCc1ccc(Cl)cc1Cl)NC1CCCCC1	18µM*	x	x	x
O=C1NC2(CCN(CC3CCCCC3)CC2)COc2ccccc21	63µM*	x	x	x
O=C(NS(=O)(=O)c1ccccc1)c1ccccc1O	u	24µM*	-25%	-4%
Cc1nc2sc(C#N)c(N)c2c(C)c1Cl	12%	x	x	x
CN(C)CCCOCC1(C)COc2ccc(C(=O)Nc3cccc(Cl)c3)cc2N1 (stereo not drawn)	-7%[176 µM]	x	x	x
COC(=O)c1ccc(C(=S)N2CCCCC2)cc1	58%	-12%	-4%	35%
Cc1ccc(C(=O)c2ccccc2C(=O)N(C)Cc2cccs2)cc1C	9%	x	x	x
CC(C)CCNC(=O)c1cnc2sc(N3CCCCCC3)nn2c1=O	-32%	x	-5%	10%
CCOC(=O)c1c(C)oc2c1c(C(c1ccccc1)N1CCOCC1)c(O)c1ccccc12 (stereo not drawn)	-10%	-23%	-7%	-14%
O=C(CSc1ccccn1)c1ccc(F)cc1	-22%	27µM*	-4%	u
COc1cc([N+](=O)[O-])cc2cc(C(=O)NC3CCCCCC3)c(=O)oc12	14%	x	x	x
O=C(COC(=O)C1CCC1)c1ccc[nH]1	4%	x	x	x
O=C(CCCSc1nc2ccccc2s1)NCc1ccc(F)cc1	-9%	x	x	x
COc1ccc(-c2cc(C(=O)Nc3sc4c(c3C#N)CCCC4)c3ccccc3n2)cc1	-24%	-11%	-11%	-13%
COc1ccc(NC(=O)C2CCN(C(=O)c3cccs3)CC2)c(OC)c1	14%	7.5µM*	2%	u
CSc1ccc(/C=C/C(=O)Nc2ccccc2Cc2ccccc2)cc1	11%	x	x	x
CCOc1ccc(OC(=O)c2ccc3c(c2)NC(=O)CS3)cc1	4%	x	x	x
CC1CCN(c2ccc(NC(=S)NC(=O)c3ccco3)cc2)CC1	-15%	-7%	22µM*	-7%
CC(=O)NC(Cc1ccccc1)C(=O)NC1CCN(C(=O)c2ccc([N+](=O)[O-])cc2)CC1 (stereo not drawn)	-12%	3.4µM*	2%	-18%
SMILES	12-LOX inh	PLK1 PBD block	KAT2A inh	VDR inhibitor
Cc1nn(CCc2n[nH]c(=S)n2C2CCCCC2)c(C)c1Br	22µM*	-5%	-5%	1%
COc1cccc(C(c2c(C)[nH]n(-c3ccccc3)c2=O)c2c(C)[nH]n(-c3ccccc3)c2=O)c1O	u	21µM*	-16%	u
COc1ccccc1-n1cc(-c2ccc(C)cc2)[nH]c1=S	u	-6%	0%	-13%
CCOc1cc(OCC)cc(C(=O)NC(=S)Nc2cccc(C(F)(F)F)c2)c1	u	-4%	-18%	3%
CCOC(=O)c1cnc2ccc(C)cc2c1Sc1ccccc1C(=O)OC	0%	27µM*	u	-13%
N#Cc1nc(-c2ccccc2)oc1N1CCN(C(=O)c2cccs2)CC1	-2%	x	x	x
COc1ccc(CCCc2nnc(SCC(=O)Nc3ccc(C)cc3)o2)cc1C	18µM*!	x	-3%	6%
O=c1[nH]c(-c2ccc(-c3cccc(Cl)c3)o2)nc2ccccc12	u	x	u	-18%
Cc1cc(C)n(-c2ccc([N+](=O)[O-])cc2-c2nn[nH]n2)n1	i	3%	0%	-19%
CC(C)(C)NC(=S)NN	-11%	x	x	x
Cc1ccc(C2CC(=O)C3=C(C2)OC(N)=C(C#N)C3c2ccc(Cl)c(Cl)c2)cc1 (stereo not drawn)	40µM*	x	x	x
CC(C)c1cc(C(=O)NNC(=S)NCc2ccco2)c(O)c(C(C)C)c1	35µM*	-11%	u	-3%
CN(Cc1cc2ccccc2[nH]c1=O)C(=O)c1cccs1	6%	-14%	2%	-8%
CC(C)Oc1ccc(Br)cc1/C=N\NC(N)=S	40µM*	-17%	-1%	0%
CC(C)C1C(=O)N(Cc2cn(Cc3ccco3)nn2)CCS(=O)(=O)N1Cc1ccc(-c2cccc(N(C)C)c2)cc1 (stereo not drawn)	-37%	-3%	x	x
CCCC(C)C(=O)Nc1nc(C)c(-c2csc(Nc3ccccc3OC)n2)s1 (stereo not drawn)	45µM*	-9%	-10%	-2%
O=C(Nc1ccc(F)cc1F)c1cc(-c2ccco2)nc2ccccc12	10µM*!	u	-11%	u
Cc1ccc(C)c(OC2=NS(=O)(=O)c3ccccc32)c1	u	12µM*	-3%	-17%
O=C(O)C(c1c[nH]c2cc(Cl)ccc12)N1CCN(C(c2ccccc2)c2ccccc2)CC1 (stereo not drawn)	7.9µM*	x	x	x
O=C(NC1c2ccccc2-c2ccccc21)c1ccccc1	-16%	27µM*	2%	-22%
Cc1cccc(NC(=S)Nc2cccc(C)n2)n1	0%	-3%	13%	15%
O=C1NN(c2ccccc2)C(=O)/C1=C\c1ccccc1OCC(=O)N1CCOCC1	u	21µM*	2%	u
O=C(c1cc(-c2ccc(Cl)c(Cl)c2)on1)N1CCCCCC1	-6%	0%	-2%	-20%
Cc1cccnc1NC(=O)CN1C(=O)COc2ccc(Cl)cc21	13µM*	4%	-6%	-5%
COCc1nnc(NC(=O)CSc2ccccc2)s1	-33%	-12%	0%	-4%
SMILES	12-LOX inh	PLK1 PBD block	KAT2A inh	VDR inhibitor
O=C(c1cnccn1)N1CC(=O)N2[C@H](C1)[C@@H](c1ccc(Br)cc1)[C@@H]2CO	5.6µM*	x	x	x
CCOc1ccc(N2C(=O)/C(=C/c3ccco3)N(C)C2=S)cc1	u	-8%	18%	-13%
Cc1ccsc1CN(C)C(=O)Cn1c(=O)c2c(ncn2C2CCCC2)n(Cc2ccccc2)c1=O	24%	x	x	x
O=C1C(SCCO)=C(SCCO)C(=O)c2ccccc21	u	2.1µM*	-12%	5.6µM*
CCN1/C(=C/c2ccc3cc(C)ccc3[n+]2CC)Sc2ccc3sccc3c21	x	u	x	-16%
CCCCC1Cc2[nH][nH]c(=O)c2C(c2ccc(F)cc2)O1 (stereo not drawn)	u	8.4µM*	x	x
CC(C)C(=O)Nc1cccc(C(=O)Nc2nnc(C(C)C)s2)c1	-7%	-3%	-4%	18%
O=c1oc2ccccc2cc1-c1nc(-c2ccc(N3CCCCC3)cc2)no1	0%	x	x	x
CCOC(=O)c1nc2ccccc2nc1N1CCN(C(=O)c2ccc(C)cc2)CC1	-6%	x	x	x
Cc1ccc(-c2cc(-c3ccccc3)c3c(N)c(S(C)(=O)=O)sc3n2)cc1	-14%	-8%	u	-7%
Cc1ccc(C2NC(=O)N(CC(=O)Nc3c(C)cccc3Cl)C3=C2C(=O)OC3)cc1 (stereo not drawn)	2%	x	x	x
